This is a sample that favours compounds with a hit; in the whole collection about 4.2% have one here.
MITF TRPM1 HTS – activators of MITF-driven TRPM1 promoter reporter, primary screen, cell-based, SK-MEL-5, luciferase, single point; SK-MEL-5 TRPM1-promoter luciferase, 24 h; % of positive control, neutral wells = 0; activation, % at 12.5 µM; actives 0.75% (n = 300,000); AID 588334, 2011;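 active means mean activation of at least 80% with every replicate also reaching 80%; inconclusive means mean reaches 80% but some replicate falls short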
esBAF inh – Bmi1 luciferase reporter increase in mESCs, primary screen, esBAF inhibitor project, mouse ES cells, Bmi1 luciferase knock-in, single point; 24 h; 100% = twice the neutral-well signal; reporter increase, % at 12.5 µM; actives 2% (n = 350,000); AID 602393, 2012; in the data active means activation above about 40%; inconclusive means no clear call, values can overlap the other calls;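 further: a rise in the Bmi1 reporter signal indicates esBAF inhibition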
Wnt act – Wnt/beta-catenin pathway activators, primary screen, cell-based, plate reader, single point. Wnt/beta-catenin reporter cell assay, activator. activation, % at 9.35 µM. actives 1.2% (n = 300,000). AID 743398, 2014; in the data active means activation above about 30%, passing the limit was not always enough; inconclusive means no clear call, values can overlap the other calls
FXN GAA850 act – FXN promoter activators, primary screen, cell-based, luciferase luminescence, HEK293 lucGAA850. HEK293 lucGAA850 FXN promoter luciferase reporter, 24 h; percent of 10 µM SAHA response. activation, % at 6 µM. actives 0.56% (n = 360,000);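 active means activation above the average of all compounds screened plus 3 SD, cutoff fixed separately per campaign, cut at about 7.5% in these data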
AHR act – AHR activators, primary screen, cell-based, luminescence, luciferase reporter, human | Aryl hydrocarbon receptor (Homo sapiens), P35869 | AHR-responsive luciferase reporter cells | activation, % at 5 µM | actives 2.5% (n = 320,000) | AID 2796, 2010; in the data active means activation above about 47%
AHR act cf – AHR activators, confirmation, cell-based, luminescence, luciferase reporter, human. shares compounds with AHR act. human cells, AHR-responsive luciferase reporter. activation, % at 9 µM. actives 87% (n = 2,300); in the data active means activation above about 49%;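 further: HepG2 hepatoma cells carrying a DRE-driven firefly luciferase reporter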
PXR act counter – human PXR activators, counter-screen for AHR activator project, cell-based, luciferase luminescence; shares compounds with AHR act; cell-based PXR reporter; activation, % at 11.6 µM; actives 88% (n = 2,300); AID 434939, 2010; in the data active means activation above about 11%;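 further: human hepatoma DPX-2 cells expressing full-length human PXR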
Target sequence (O75469 whole entry, looked up): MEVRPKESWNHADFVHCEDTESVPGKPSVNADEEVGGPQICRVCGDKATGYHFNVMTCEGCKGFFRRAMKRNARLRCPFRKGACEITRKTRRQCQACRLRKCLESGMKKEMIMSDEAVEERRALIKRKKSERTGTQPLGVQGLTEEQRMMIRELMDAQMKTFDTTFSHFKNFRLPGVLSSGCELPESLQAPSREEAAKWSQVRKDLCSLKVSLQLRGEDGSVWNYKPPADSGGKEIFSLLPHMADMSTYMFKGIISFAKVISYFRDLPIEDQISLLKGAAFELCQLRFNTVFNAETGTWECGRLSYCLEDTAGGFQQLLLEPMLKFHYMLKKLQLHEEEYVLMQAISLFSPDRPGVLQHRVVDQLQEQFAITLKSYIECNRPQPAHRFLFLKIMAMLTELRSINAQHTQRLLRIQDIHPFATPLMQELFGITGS
Numbers stand for hits; . = inactive; ? = inconclusive; / = not tested or not shown.

SMILES	MITF TRPM1 HTS	esBAF inh	Wnt act	FXN GAA850 act	AHR act	AHR act cf	PXR act counter
CN1/C(=C/C(=O)c2cccs2)Sc2ccccc21	.	.	/	.	86	115	23
CCOc1ccccc1C(=O)NCC(=O)Nc1ccc2c(c1)OCO2	.	.	.	.	83	100	102
CO[C@H]1CN(C)C(=O)c2ccc(NS(=O)(=O)c3cccc(C)c3)cc2OC[C@H](C)NC[C@H]1C	/	.	/	/	/	/	/
C[C@@H]1CCCCO[C@H](CN(C)S(=O)(=O)c2cn(C)cn2)[C@@H](C)CN([C@@H](C)CO)C(=O)c2cc(NC(=O)Nc3ccc4c(c3)OCO4)ccc2O1	/	.	/	/	/	/	/
COc1cccc(-c2cc(C(=O)NCCc3ccccc3)no2)c1	.	.	/	.	.	/	/
CN1/C(=C/C(=O)C2CCC2)Sc2ccccc21	.	/	.	.	138	138	23
C[C@@H]1CCCCO[C@@H](CN(C)CC2CCCCC2)[C@@H](C)CN([C@H](C)CO)C(=O)c2cc(NC(=O)Nc3cccc4ccccc34)ccc2O1	/	.	/	/	/	/	/
C=CCc1c(C)nc(SC)nc1Nc1ccccc1	/	.	.	.	104.4	58.4	104.6
CCc1cccc(NC(=O)Cc2cn(C)c3ccccc23)c1	/	.	.	.	104	.	83
Cc1cc(C)n(-c2nc(-c3cccc(Cl)c3)cs2)n1	/	49	.	.	109	101	22
O=C(N/N=C/c1c[nH]c2ccccc12)c1ccccc1Cl	.	.	.	.	/	/	/
COc1c(C(=O)Nc2nnc(C3CC3)s2)csc1Cl	.	47.7	.	.	113.5	157.0	78.6
COCC(=O)N[C@H]1CC[C@H](CC(=O)NCc2ccc(Cl)cc2)O[C@@H]1CO	/	.	/	/	/	/	/
Cc1[nH]c2ccccc2c1/C=N/Nc1ccccn1	/	/	.	/	/	/	/
C[C@H]1CN([C@@H](C)CO)C(=O)c2cccc(NC(=O)c3cnccn3)c2O[C@H]1CN(C)CC1CCCCC1	/	.	/	/	/	/	/
O=C(O)c1ccccc1C(=O)NCCc1ccc(Cl)cc1	.	.	.	.	97	64	10
COc1cccc(C(=O)Nc2cccc3ccccc23)c1OC	/	.	.	.	117	108	44
CCc1ccc(N=Nc2ccc(O)c3[nH]cnc23)cc1	.	.	.	.	101	93	11
O=C(C[C@H]1CC[C@@H](NC(=O)Nc2ccc3c(c2)OCO3)[C@H](CO)O1)NCc1ccccc1	/	.	/	/	/	/	/
COc1ccc(-c2nc3cnccn3c2Nc2ccc3c(c2)OCO3)cc1	.	.	.	.	105	85	144
COc1cc(Cl)c(C)cc1NC(=O)c1ccccc1-n1cnnn1	.	/	.	.	.	/	/
Cc1cc(C)c2c(N)c(C(=O)N/N=C/c3cccnc3)sc2n1	/	/	.	.	.	/	/
COc1ccc(N=Cc2c(O)[nH]c3ccccc23)cc1	.	.	59	.	129	67	18
COc1ccccc1C(=O)Nc1ccc2c(c1)OCO2	.	.	/	.	146	147	53
C[C@H]1CN([C@@H](C)CO)C(=O)Cc2cc(NC(=O)Nc3ccccc3)ccc2O[C@H]1CN(C)C(=O)NC1CCCCC1	/	.	/	/	/	/	/
SMILES	MITF TRPM1 HTS	esBAF inh	Wnt act	FXN GAA850 act	AHR act	AHR act cf	PXR act counter
CCNC(=O)C[C@@H]1CC[C@H]2[C@H](COc3ccc(NC(=O)Nc4cccc(C)c4)cc3C(=O)N2C)O1	/	.	/	/	/	/	/
CCn1c(SCC(=O)N2CCCCCC2)nc2c([nH]c3ccccc32)c1=O	.	.	.	.	128	102	182
O=C1c2ccccc2C(=O)c2c1ncn2-c1ccccc1	.	.	.	.	87	130	33
COCC(=O)N(C)C[C@@H]1Oc2cc(-c3ccc(F)cc3)ccc2S(=O)(=O)N([C@@H](C)CO)C[C@H]1C	/	.	/	/	/	/	/
C[C@H]1CN([C@@H](C)CO)C(=O)CCCn2nncc2CO[C@H]1CN(C)CC1CC1	/	.	/	/	/	/	/
C/C(=N\NC(=O)C(=O)Nc1cc(Cl)ccc1Cl)c1ccncc1	.	/	.	.	89	.	.
O=C(NCCN1C(=O)C2C3C=CC(C3)C2C1=O)N1CCCCC1 (stereo unspecified)	.	.	.	.	91.9	.	21.1
Cc1ccc2nc(-c3ccc(SCC(=O)O)nc3)[nH]c2c1	.	.	.	.	.	/	/
C[C@@H]1CCCCO[C@H](CN(C)C(=O)CCCN(C)C)[C@H](C)CN([C@@H](C)CO)C(=O)c2cc(NC(=O)c3ccncc3)ccc2O1	/	.	/	/	/	/	/
O=C(Nc1ccc2c(c1)OCO2)c1ccc(Cl)nc1	.	/	/	.	88	149	23
O=C(O)c1cccc([N+](=O)[O-])c1C(=O)Nc1cccc2ccccc12	.	.	.	.	84	.	.
COc1ccc(Cl)cc1C(=O)Nc1ccc2c(c1)OCO2	/	51	/	.	92	105	81
Cc1ccc(C(=O)Nc2ccc3c(c2)OCO3)cc1S(=O)(=O)N1CCCC1	.	79.2	/	.	82.0	70.1	218.1
CC(=O)N(C)C[C@@H]1Oc2ncc(C#Cc3ccccc3F)cc2C(=O)N([C@@H](C)CO)C[C@@H]1C	/	.	/	/	/	/	/
O=C(N/N=C/c1c[nH]c2ccccc12)c1cc(Cl)ccc1O	.	.	.	.	148	113	.
O=C(CCN1CCc2ccccc2C1)Nc1ccc2c(c1)OCO2	.	.	/	.	84	.	51
Cc1cc(NC(=O)CSc2nnc(-c3cccc(Cl)c3)o2)no1	.	.	.	.	.	/	/
CCOc1ccccc1Oc1cn[nH]c1-c1ccc(OCC(=O)NN)cc1O	.	.	.	.	107	68	15
O=[N+]([O-])c1ccc(S(=O)(=O)NN=Cc2ccc3c(c2)OCO3)cc1	.	.	.	.	/	/	/
O=C(C[n+]1cc2ccccc2c2ccccc21)c1ccccc1	.	/	/	.	87	93	55
COc1cc2c(cc1NC(=O)CSc1ccccn1)oc1ccccc12	94.6	48.7	/	.	105.2	91.2	16.1
O=c1c2ccccc2[nH]c(=S)n1Cc1ccccc1	.	.	.	.	.	/	/
O=C(/C(=C\c1ccccc1)c1nc2ccccc2[nH]1)c1ccc(Cl)cc1	.	/	/	.	80.4	.	117.0
COc1ccc(CNC(=O)c2ccncc2)cc1	.	.	.	.	.	/	/
O=C(Nc1ccc2c(c1)OCO2)c1ccncc1	.	.	/	.	103	74	/
CO[C@H]1CN(C)C(=O)c2cc(NC(=O)Nc3ccccc3)ccc2OC[C@H](C)N(C(=O)Nc2c(C)noc2C)C[C@H]1C	/	.	/	/	/	/	/

Screening results deposited in PubChem BioAssay by several laboratories.
